Test results reported in PMC5540273 (PLoS ONE, 2017).

How the values were obtained:
Conditions in all cases: concentration: 1 μM, replicates: in singlicate; n = 1
HASPIN = test system: T1, HASPIN
T1 construct: gene GSG2

HCK = test system: HCK
HIPK1 = test system: HIPK1
HIPK2 = test system: HIPK2
HIPK3 = test system: HIPK3
HIPK4 = test system: HIPK4
HPK1 = test system: HPK1
HUNK = test system: HUNK
ICK = test system: ICK
IGF1R = test system: IGF1R
IKK-alpha = test system: T2, IKK-alpha
T2 construct: gene CHUK

IKK-beta = test system: T3, IKK-beta
T3 construct: gene IKBKB

IKK-epsilon = test system: T4, IKK-epsilon
T4 construct: gene IKBKE

INSRR = test system: INSRR
INSR = test system: INSR
IRAK1 = test system: IRAK1
IRAK3 = test system: IRAK3
IRAK4 = test system: IRAK4
ITK = test system: ITK
[1] = test system: JAK1(JH1domain-catalytic)
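Note: KINOMEscan kinase panel screen.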

SMILES	%Inh (HASPIN) [%]	%Inh (HCK) [%]	%Inh (HIPK1) [%]	%Inh (HIPK2) [%]	%Inh (HIPK3) [%]	%Inh (HIPK4) [%]	%Inh (HPK1) [%]	%Inh (HUNK) [%]	%Inh (ICK) [%]	%Inh (IGF1R) [%]	%Inh (IKK-alpha) [%]	%Inh (IKK-beta) [%]	%Inh (IKK-epsilon) [%]	%Inh (INSRR) [%]	%Inh (INSR) [%]	%Inh (IRAK1) [%]	%Inh (IRAK3) [%]	%Inh (IRAK4) [%]	%Inh (ITK) [%]	%Inh [1] [%]
O=c1[nH]cc(-c2ccc(N3CCOCC3)cc2)c2sc(-c3cn[nH]c3)cc12 [GSK2276055]	79	0	97.3	97.5	99	47	26	11	31	0	0	11	34	0	24	0	0	9	0	24
O=C(Nc1ccccc1F)NC1CCN(c2ccnc(Nc3ccc(F)cc3)n2)CC1 [GSK1379800]	9	0	0	0	16	0	34	6	3	10	0	0	22	0	0	24	21	5	0	20
Cl.Cl.NCC(C(=O)Nc1cc(Br)c(-c2ccnc3[nH]ccc23)s1)c1ccccc1 (centres unmarked) [GSK1269851]	97.6	29	48	0	55	81	41	0	33	16	44	34	0	0	0	81	34	26	12	2
O=C(Nc1n[nH]c2cc(-c3ccoc3)ccc12)C1CC1 [SB-738481]	27	0	57	65	58	46	7	0	94.8	0	0	0	0	0	0	0	0	0	0	0
COc1cc2c(cc1OCCN1CCNCC1)ncc1c3ccc(C#N)cc3[nH]c21	93.5	3	95.2	99.8	91.9	54	0	0	48	0	46	32	61	3	0	95.7	88	99.7	23	0
COc1cccc(C(=O)Nc2cccc(Oc3ccc4nc(NC(=O)C5CC5)cn4n3)c2)c1	0	98.1	37	0	0	15	42	12	0	0	0	2	0	0	0	0	37	0	20	15
C[C@@H](Oc1cc(-n2cnc3cc(-c4ccnc(NCCS(C)(=O)=O)c4)ccc32)sc1C(N)=O)c1ccccc1Cl [GSK907232]	26	34	0	0	7	20	87	0	19	0	2	15	0	2	0	36	0	13	21	0
CC(=O)Nc1nc2cnc(Nc3cc(NC(=O)c4cccc(C5(C#N)CC5)c4Cl)ccc3C)nc2s1	0	53	27	0	0	6	1	12	0	0	7	6	0	0	0	10	24	21	0	17
CC(C)c1nc(-c2cccc(NS(=O)(=O)c3c(F)cccc3F)c2F)c(-c2ccnc(Nc3ccc(N4CCOCC4)nc3)n2)s1 [GSK2008607]	0	99.5	91.1	92.3	94.5	94.7	88	0	77	8	0	4	85	4	4	17	16	10	97.4	1
O=C(Nc1cccc(-c2nn3ccccc3c2-c2ccnc(Nc3cccc(F)c3)n2)c1)c1c(F)ccc(F)c1Cl [GSK357952]	0	99.1	0	13	1	51	13	0	3	17	0	0	65	19	8	83	0	84	12	0
O=C(NC1CCN(c2ccnc(Nc3ccc(F)cc3)n2)C1)c1cc2ccccc2s1 (centres unmarked) [GSK1379716]	12	0	0	0	8	0	54	10	0	13	21	0	15	0	70	32	11	17	21	29
COc1cc(Nc2nccc(-c3c(-c4cccc(NC(=O)c5c(F)cccc5F)c4)nn4ncccc34)n2)cc(OC)c1OC [GSK327238]	0	96.6	0	0	18	29	82	12	4	95.8	0	0	23	93	64	0	74	0	5	17
CN1CCN(CCCNc2nccc(-c3c(-c4ccc(F)cc4)nn4cc(C(F)(F)F)ccc34)n2)CC1 [GW621581]	0	14	0	2	0	0	30	0	0	0	35	23	0	0	0	0	0	7	0	0
COc1cccc(NC(=O)NC2CCN(c3ccnc(Nc4cc(OC)c(OC)c(OC)c4)n3)C2)c1 (centres unmarked) [GSK1379763]	0	0	0	0	85	0	76	0	18	0	0	6	12	0	0	73	86	27	25	0
Nc1n[nH]c2cnc(-c3ccccc3)cc12 [SB-642124]	68	0	64	78	88	7	58	0	26	0	55	64	13	100	0	49	3	32	13	37
FC(F)(F)c1ccc(/C=C/c2cncnc2Nc2ccc3[nH]c(Cc4ccccc4)nc3c2)cc1 [GW709199]	12	14	21	0	0	13	12	55	0	0	0	0	0	0	0	2	3	0	6	10
CNC(=O)c1ccccc1Nc1nc(Nc2ccc(N3CCOCC3)cc2)ncc1Cl.Cl [GSK1576028]	80	99.6	99.4	99.3	99	99.3	98.8	0	57	96.6	85	78	74	98.6	95.5	100	99.7	99.6	99.9	97.6
Cl.NC(=O)c1cccc(Nc2nccc(Nc3ccc(Oc4c(Cl)cccc4Cl)c(Cl)c3)n2)c1 [GW659009]	0	77	0	11	2	4	0	0	0	0	0	0	0	0	0	0	90	0	98.7	9
COC(=O)Nc1nc2cc(Oc3ccc(NC(=O)Nc4cc(C(F)(F)F)ccc4F)cn3)ccc2[nH]1.Cl.Cl [GW681170]	47	15	0	0	0	91.6	16	7	0	12	66	17	0	0	0	49	0	3	0	30

SMILES	%Inh (HASPIN) [%]	%Inh (HCK) [%]	%Inh (HIPK1) [%]	%Inh (HIPK2) [%]	%Inh (HIPK3) [%]	%Inh (HIPK4) [%]	%Inh (HPK1) [%]	%Inh (HUNK) [%]	%Inh (ICK) [%]	%Inh (IGF1R) [%]	%Inh (IKK-alpha) [%]	%Inh (IKK-beta) [%]	%Inh (IKK-epsilon) [%]	%Inh (INSRR) [%]	%Inh (INSR) [%]	%Inh (IRAK1) [%]	%Inh (IRAK3) [%]	%Inh (IRAK4) [%]	%Inh (ITK) [%]	%Inh [1] [%]
c1ccc(-c2n[nH]cc2Nc2ccnc3ccccc23)nc1 [GW694077]	100	0	92.7	98.6	98.3	47	32	0	0	2	92.1	81	0	0	0	85	90.9	47	14	0
Cc1ccc(C)c(NC(=O)NC2CCN(c3ccnc(Nc4ccc(F)cc4)n3)C2)c1 (centres unmarked) [GSK1379720]	44	0	0	10	0	0	45	0	0	25	32	18	3	0	0	40	0	20	5	12
Cl.c1ccc(-c2ccc3c(Nc4ccc5[nH]ncc5c4)ccnc3c2)nc1 [GW440137]	6	16	62	47	51	0	23	9	0	12	10	15	17	0	15	18	26	12	7	26
CC(=O)N1CCN(c2ccc(Nc3nccc(-c4sc(C(C)C)nc4-c4cccc(NS(=O)(=O)c5cccc(Cl)c5)c4)n3)cn2)CC1 [GSK1660437]	0	83	40	5	35	82	36	0	0	0	0	0	20	25	8	0	0	0	20	0
CN1CCN(Cc2cccc(-c3ccc4c(Nc5ccc(Oc6ccccc6)cc5)ccnc4c3)c2)CC1 [GW578342]	17	95.1	0	2	0	0	25	11	0	5	5	0	12	6	0	13	0	0	9	21
Clc1ccc(-c2nn3ncccc3c2-c2ccnc(Nc3ccc4c(c3)OCCO4)n2)cc1 [GW829116]	0	54	14	0	0	0	0	50	0	0	0	0	17	0	0	0	0	0	0	0
COc1ccc(Nc2nccc(NCCNC(=O)c3cc4ccccc4s3)n2)cc1 [GSK1379896]	0	15	0	0	22	0	44	13	0	0	0	0	0	0	0	0	0	0	8	5
c1ccc(-c2cnc3nccnn23)cc1 [AH20685]	0	0	0	0	0	0	37	0	0	31	49	1	5	0	24	0	1	8	2	0
Fc1ccc(-c2ncn(C3CCNCC3)c2-c2ccnc(Oc3ccc(-c4ccccc4)cc3)n2)cc1 [SB-245391]	24	31	5	0	31	27	29	38	25	48	32	32	0	37	22	11	0	0	0	10
CN(C)Cc1ccc(-c2ccc3c(Nc4ccc(Oc5ccccn5)cc4)ccnc3c2)o1 [GW567148]	26	93.8	0	0	1	0	0	0	0	0	27	7	27	0	6	21	22	0	15	0
COc1cccc(C2=C(Nc3ccc(Cl)c(C(=O)O)c3)C(=O)NC2=O)c1 [SB-390769]	0	0	7	0	11	0	55	0	10	26	100	100	91.1	8	100	48	0	31	14	100
Cn1cc(-c2[nH]c3cc(NC(=O)[C@H](N)C4CCCCC4)cc4c3c2C=NNC4=O)cn1	52	96.9	88	80	80	89	65	0	0	0	15	10	73	4	0	77	20	93.3	34	61
c1ccc(Oc2ccc(Nc3ccnc4cc(-c5ccc(CNCCN6CCOCC6)o5)ccc34)cc2)nc1 [GW567145]	43	76	0	0	10	0	15	12	0	0	28	0	27	0	11	20	0	0	0	5
Cc1ccc(C(=O)Nc2ccc(Nc3ccnc4cc(-c5nccs5)ccc34)cc2O)cc1.Cl [GW494702]	82	93.4	0	37	1	0	1	30	28	0	20	7	0	1	100	22	2	5	0	0
COc1ccc(CNC(=O)NC2CCN(c3ccnc(Nc4ccc(F)cc4)n3)CC2)cc1 [GSK1379788]	6	0	0	0	9	0	37	14	0	0	1	0	11	0	0	17	24	0	0	11
CN(c1ccc(NC(=O)Nc2cc(C(F)(F)F)ccc2F)cc1)c1ccnc(Nc2ccc(S(N)(=O)=O)cc2)n1 [GW809893]	2	98.3	59	64	84	99.1	99.4	15	21	0	82	44	7	13	15	49	51	6	59	95.3
COc1cc(Nc2nccc(-c3c(-c4cccc(NC(=O)c5c(F)cccc5F)c4)nn4ccccc34)n2)cc(OC)c1OC [GSK323521]	0	0	12	0	16	14	50	24	0	32	0	25	65	13	13	10	22	0	13	5
Nc1ncc(-c2cccnc2)c2scc(-c3ccc4c(c3)CCN4C(=O)Cc3ccccc3)c12 [GSK683281]	0	25	20	0	35	0	63	34	8	0	0	11	46	0	0	10	17	5	18	19
